About 83,000 compounds went through this panel and 20% of them were active in at least one assay; those are over-represented in the sample as a whole.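 Cells were grown in 96-well plates and exposed to the test compound at a single concentration for 48 hours; results are reported as percent growth, with values below 10 considered active.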 Values without a mark were called inactive. Active and inactive are the calls of the source.

The record followed here is PubChem BioAssay (NCI).

Test systems include HCT-15 colon; HT29 colon; SNB-75 CNS; U251 CNS; PC-3 prostate; SK-MEL-5 melanoma; UACC-62 melanoma; LOX IMVI melanoma; SK-MEL-28 melanoma; SK-MEL-2 melanoma; EKVX NSCLC; SN12C renal; UO-31 renal; TK-10 renal; ACHN renal; CAKI-1 renal; A498 renal; CCRF-CEM leukemia; MOLT-4 leukemia.
What all share (experiment): NCI-60 one-dose screen, 48 h (100 = growth as untreated, 0 = no growth, -100 = all killed)
Holding throughout (details): 10 µM unless noted

Regarding `CCO/C=N/C1=C(C#N)C(c2ccc(OC)cc2)c2sc3c(F)cccc3c2O1` (stereo not given), the growth is 21.3% in the test with HCT-15 colon; 7.69% (active) in the test with HT29 colon; -8.92% (active) with SNB-75 CNS; 24.7% in the test with U251 CNS; 33.3% in the test on PC-3 prostate; -22.9% (active) with SK-MEL-5 melanoma. Further, the growth in the test on UACC-62 melanoma was 12.2%; in the test with LOX IMVI melanoma, 32.2%; in the test with SK-MEL-28 melanoma, 60.4%; with SK-MEL-2 melanoma, 33.3%; in the test on EKVX NSCLC, 49.4%; in the test with SN12C renal it was 39.6%. Further, the growth in the test with UO-31 renal was 38.1%; with TK-10 renal, 51.8%; in the test with ACHN renal, 48.1%; in the test with CAKI-1 renal it was 25.2%; in the test on A498 renal, 21.7%; in the test on CCRF-CEM leukemia it was 12.2%. In the test on MOLT-4 leukemia, the growth is 24.5%.
`CC12CCC3c4ccccc4CCC3(CO1)C2` (stereo not given): the growth was 108% in the test on HCT-15 colon; 100% in the test with HT29 colon; 89.7% in the test on SNB-75 CNS; 107% in the test with U251 CNS; 88% in the test with PC-3 prostate; 102% in the test on SK-MEL-5 melanoma. For the same compound, the growth in the test on UACC-62 melanoma was 105%; in the test with LOX IMVI melanoma it was 101%; in the test with SK-MEL-28 melanoma, 99.9%; with SK-MEL-2 melanoma, 109%; with EKVX NSCLC, 107%; in the test on SN12C renal, 98.3%. Also, the growth with UO-31 renal is 117%; with TK-10 renal it was 110%; in the test with ACHN renal, 98.4%; in the test on CAKI-1 renal, 101%; in the test on CCRF-CEM leukemia it was 86.9%; in the test on MOLT-4 leukemia it was 89.3%.
`Cc1ccc(-c2csc(NC(=O)CN3CCN(c4cc5c(cc4F)c(=O)c(C(=O)O)cn5C4CC4)CC3)n2)cc1`: the growth in the test with HCT-15 colon is 10.2%; in the test on HT29 colon, 0.375% (active); with SNB-75 CNS it was 20.1%; in the test with U251 CNS, 7.62% (active); in the test on PC-3 prostate it was 6.64% (active); in the test with SK-MEL-5 melanoma, -26.4% (active). Besides, the growth was 19.1% in the test on UACC-62 melanoma; 0.737% (active) in the test with LOX IMVI melanoma; 41% in the test with SK-MEL-28 melanoma; -13.5% (active) in the test with SK-MEL-2 melanoma; 16.5% in the test on EKVX NSCLC; 16.4% in the test on SN12C renal. Further, the growth was 12.1% in the test with UO-31 renal; 15.9% in the test on TK-10 renal; 4.32% (active) in the test with ACHN renal; 20.8% in the test with CAKI-1 renal; 7.69% (active) in the test with A498 renal; 8.52% (active) in the test on CCRF-CEM leukemia. Besides, in the test on MOLT-4 leukemia, the growth is 4.51% (active).
As to `N#C/C(=C\c1ccc2ccccc2c1)c1cc2ccccc2[nH]1`, the growth in the test with HCT-15 colon is 22.5%; with HT29 colon it was 10.9%; with SNB-75 CNS it was 35.6%; with U251 CNS it was 27.8%; in the test on PC-3 prostate it was 33%; in the test on SK-MEL-5 melanoma, 35.3%. Also, the growth with UACC-62 melanoma is 32.2%; in the test on LOX IMVI melanoma, 32.3%; in the test with SK-MEL-28 melanoma it was 55.3%; with SK-MEL-2 melanoma, 43.5%; with EKVX NSCLC it was 55.3%; with SN12C renal it was 49.8%. The growth in the test on UO-31 renal was 49%; with TK-10 renal, 75.6%; with ACHN renal, 50.4%; in the test with CAKI-1 renal it was 38.1%; in the test with A498 renal, 33.7%; in the test on CCRF-CEM leukemia, 18.5%. In addition, the growth in the test with MOLT-4 leukemia was 29%.
On to `O=C1/C(=C/c2ccc(Cl)c(Cl)c2)CN(C(=O)C(Cl)Cl)C/C1=C\c1ccc(Cl)c(Cl)c1`, for which the growth with HCT-15 colon is -62.1% (active); in the test on HT29 colon, -4.7% (active); in the test on SNB-75 CNS, -70.7% (active); with U251 CNS, -92.4% (active); with PC-3 prostate, -45.6% (active); in the test on SK-MEL-5 melanoma, -79.4% (active). For the same compound, the growth with UACC-62 melanoma was -46.9% (active); in the test with LOX IMVI melanoma, -91.7% (active); with SK-MEL-28 melanoma, -64.4% (active); in the test with SK-MEL-2 melanoma, -3.03% (active); with EKVX NSCLC it was -61.7% (active); in the test on SN12C renal, -76% (active). The growth in the test on UO-31 renal was -99.3% (active); with TK-10 renal it was -50.8% (active); with ACHN renal, -100% (active); in the test with CAKI-1 renal, -74% (active); in the test with A498 renal it was -91.2% (active); in the test on CCRF-CEM leukemia, 4.82% (active). Moreover, the growth in the test on MOLT-4 leukemia was -0.286% (active).
Regarding `CN1CCN(Cc2ccc3c(NNC(=O)c4ccccc4)nc4cc(F)ccc4n23)CC1`, the growth in the test with HCT-15 colon was 33.8%; in the test with HT29 colon it was 30.7%; with SNB-75 CNS it was 48.8%; with U251 CNS, 12.2%; with PC-3 prostate, 39.9%; in the test with SK-MEL-5 melanoma, -26.8% (active). Also, the growth was 4.48% (active) in the test with UACC-62 melanoma; 7.25% (active) in the test on LOX IMVI melanoma; 34.9% in the test on SK-MEL-28 melanoma; 57.7% with SK-MEL-2 melanoma; 21.5% with EKVX NSCLC; 17.2% in the test with SN12C renal. Further, the growth is 7.31% (active) with UO-31 renal; 30% with TK-10 renal; 11.5% in the test with ACHN renal; 11.8% in the test on CAKI-1 renal; -7.93% (active) with A498 renal; 12.2% with CCRF-CEM leukemia. In the test with MOLT-4 leukemia, the growth is 12%.
Turning to `Cc1ccc(S(=O)(=O)N2CCCC2CO)cc1` (stereo not given), the growth in the test on HCT-15 colon is 95%; with HT29 colon it was 88.5%; with SNB-75 CNS, 68.1%; in the test on U251 CNS, 98.1%; in the test on PC-3 prostate, 75.6%; in the test with SK-MEL-5 melanoma, 98.4%. The growth in the test on UACC-62 melanoma is 104%; with LOX IMVI melanoma, 86.3%; in the test with SK-MEL-28 melanoma it was 163%; with SK-MEL-2 melanoma, 96.3%; in the test with EKVX NSCLC it was 101%; in the test with SN12C renal, 101%. The growth in the test with UO-31 renal was 94.2%; in the test on TK-10 renal, 101%; in the test on ACHN renal, 89.3%; with CAKI-1 renal, 85.6%; in the test on A498 renal it was 65.7%; in the test with CCRF-CEM leukemia, 68.5%. Also, the growth with MOLT-4 leukemia was 98.8%.
For `Fc1cc2c(cc1Cl)N(c1ncnc3ccc(-c4cnc5[nH]ncc5c4)cc13)CC2`, the growth is 58.8% in the test with HCT-15 colon; 56.3% in the test with HT29 colon; 19.7% in the test with SNB-75 CNS; 76.6% with U251 CNS; 53.9% in the test on PC-3 prostate; 85.2% in the test on SK-MEL-5 melanoma. The growth in the test on UACC-62 melanoma was 58.1%; with LOX IMVI melanoma, 47.2%; in the test with SK-MEL-28 melanoma it was 83.4%; in the test on SK-MEL-2 melanoma it was 91.4%; in the test with EKVX NSCLC it was 41.9%; in the test on SN12C renal it was 47.6%. The growth is 21.8% with UO-31 renal; 54.6% in the test on TK-10 renal; 30.9% in the test on ACHN renal; 38.7% with CAKI-1 renal; 71.1% with CCRF-CEM leukemia; 60.1% in the test on MOLT-4 leukemia.
